Each structure is given as a SMILES string. Records with an inconclusive call do not appear. A number with no mark means an inactive call. The source made the active and inactive calls. Unless noted, the call rests on the fitted dose curve; in most records, active means well fitted curve in the direction sought with a large enough effect in the repeat runs; inconclusive means weak or mixed curves; inactive means no such curve, though single readings can be large; an effect the other way counts as inactive or inconclusive.

Test [1] can be described thus: qHTS assay to identify small molecule agonists of the RXR signaling pathway - cell viability counter screen (AID 1159529).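 Further: HEK 293T cells carrying an RXR-alpha UAS beta-lactamase reporter; series mostly up to about 77 µM; on the % scale 0 is the no-effect control and ±100 the full control effect; nearly all actives have a fitted effect of over 50% in size.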 The essentials: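 Counter screen: CellTiter-Glo luminescence. Cells: RXR-alpha-UAS-bla HEK 293T. Medium: 2% charcoal-stripped FBS. Treatment: 16 h, 37 C. Reagent incubation: 30 min, RT.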
For orientation: Quantitative high-throughput screening tests each substance at several concentrations.

A short description of test [2]: qHTS assay to identify small molecule antagonists of the retinoid acid receptor (RAR) signaling pathway - cell viability counter screen (AID 1159551). Further: on the % scale 0 is the no-effect control and ±100 the full control effect; nearly all actives have a fitted effect of over 35% in size. Put shortly:
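Measured by luminescent ATP detection, viability reflects C3RL4 cells treated 6 h at 37 C with test chemicals in the presence of 1 uM (final) retinol.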

Test [3] can be described thus: qHTS assay to identify small molecule antagonists of the estrogen related receptor (ERR) signaling pathway from Tox21 library - cell viability counter screen (AID 1224834). Further: nearly all actives have a fitted effect of over 30% in size. Further: potency means the concentration at half of the fitted maximal effect. On viability change, negative = cytotoxic: on the % scale 0 is the no-effect control and ±100 the full control effect. The essentials:
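Seeded ERR cells were rested 6 h at 37 C/5% CO2 before compounds, positive and negative controls or DMSO were added. Incubation continued for 17.5 h, and viability was then quantified by CellTiter-Fluor fluorescence.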

Test [4] is described as follows: qHTS assay to identify small molecule agonists of the constitutive androstane receptor (CAR) signaling pathway - cell viability counter screen (AID 1224836). Further: series mostly up to about 92 µM; on the % scale 0 is the no-effect control and ±100 the full control effect; nearly all actives have a fitted effect of over 45% in size. Put shortly:
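Double-stable HepG2 hepatoma cells (hCAR plus CYP2B6-2.2kb) are treated for 23 h at 37 C with test compounds in 15-point concentration series. PK11195 at 0.75 uM final is co-added. Cell viability is quantified by CellTiter-Fluor.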

Test [5] can be described thus: qHTS assay to identify small molecule antagonists of the constitutive androstane receptor (CAR) signaling pathway - cell viability counter screen (AID 1224837). Further: series mostly up to about 92 µM; on the % scale 0 is the no-effect control and ±100 the full control effect; nearly all actives have a fitted effect of over 45% in size. The essentials: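 To flag cytotoxic false antagonists, HepG2 hCAR/CYP2B6-2.2kb cells were treated 23 hr with 15-concentration compound series and 50 nM CITCO at 37 C/5% CO2; CellTiter-Fluor fluorescence was the measured end point.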

The target of test [6] is Nuclear receptor subfamily 1 group I member 3 (Homo sapiens) (UniProt Q14994). The test can be described thus: qHTS assay to identify small molecule agonists of the constitutive androstane receptor (CAR) signaling pathway (AID 1224839). Further: nearly all actives have a fitted effect of over 15% in size. Further: potency means the concentration at half of the fitted maximal effect. The essentials: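 Readout: firefly luciferase luminescence via ONE-Glo. System: HepG2 double-stable for hCAR and CYP2B6-2.2kb. Conditions: 15-point compound titration, PK11195 at 0.75 uM final, 24 h incubation.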
Chain of Nuclear receptor subfamily 1 group I member 3 (Homo sapiens) (Q14994 whole entry, looked up): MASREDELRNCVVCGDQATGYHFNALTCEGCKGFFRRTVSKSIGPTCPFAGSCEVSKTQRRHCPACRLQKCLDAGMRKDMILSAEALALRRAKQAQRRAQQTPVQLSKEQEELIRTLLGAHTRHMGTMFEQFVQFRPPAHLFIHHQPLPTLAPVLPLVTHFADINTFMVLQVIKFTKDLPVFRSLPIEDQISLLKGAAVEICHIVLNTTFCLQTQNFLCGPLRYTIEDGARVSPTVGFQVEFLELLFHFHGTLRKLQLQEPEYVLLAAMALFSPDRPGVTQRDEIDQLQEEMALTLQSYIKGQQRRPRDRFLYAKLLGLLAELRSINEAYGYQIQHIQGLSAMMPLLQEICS

Test [7] in a line: qHTS assay to identify small molecule antagonists of the estrogen related receptor signaling pathway with the pleiotropic PPARgamma coactivator (PGC) from Tox21 10K library - cell viability counter screen (AID 1224840; active means well fitted cell-killing curve with a large enough effect in the repeat runs, not every such curve was filed as active; further: on the % scale 0 is the no-effect control and ±100 the full control effect; nearly all actives have a fitted effect of over 40% in size). Put shortly: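 Seeded PGC/ERR cells (2,000/well, 6 h, 37 C/5% CO2) get compound by pin tool; 17.5 h incubation at 37 C; CellTiter-Fluor added, 30 min, fluorescence measured.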

Test [8] can be described thus: qHTS assay to identify small molecule agonists of the estrogen related receptor signaling pathway with the pleiotropic PPARgamma coactivator (PGC) from Tox21 10K library (AID 1224842). Further: on the % scale 0 is the no-effect control and ±100 the full control effect; nearly all actives have a fitted effect of over 15% in size. The essentials:
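Luminescence from One-Glo (30 min, room temperature) measured after PGC/ERR cells had 18 h at 37 C with pinned compound (23 nL in DMSO). Cells had been seeded at 2,000 per well and pre-incubated 6 h.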

The nature of test [9]: qHTS assay to identify small molecule agonists of the retinoic acid receptor (RAR) signaling pathway (AID 1159553). Further: on the % scale 0 is the no-effect control and ±100 the full control effect. The essentials:
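6 hr compound exposure (DMSO vehicle) of overnight-plated C3RL4 RARE-luc cells at 37 C; luminescence quantified after 30 min RT with luciferase reagent.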

Test [10] concerns the target Nuclear receptor subfamily 1 group I member 3 (Homo sapiens) (UniProt Q14994). The test can be described thus: qHTS assay to identify small molecule antagonists of the constitutive androstane receptor (CAR) signaling pathway (AID 1224838).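 Further: HepG2 cells stably expressing hCAR with CYP2B6 luciferase reporter stimulated by CITCO; on the % scale 0 is the no-effect control and ±100 the full control effect; nearly all actives have a fitted effect of over 40% in size.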 Put shortly:
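Human hepatoma HepG2 cells expressing hCAR and a CYP2B6 promoter (2.2 kb) luciferase construct; compound titration (15 points) with 50 nM CITCO final, 24 h at 37 C/5% CO2; luminescence via ONE-Glo after 30 min at room temperature.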

The target in test [11] is Luciferin 4-monooxygenase (Photinus pyralis) (UniProt P08659). The test can be described thus: qHTS assay to identify small molecule inhibitors of firefly luciferase (AID 1224835). Further: nearly all actives have a fitted effect of over 25% in size. Further: potency means the concentration at half of the fitted maximal effect. The essentials: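 Inhibition of purified Photinus luciferase is measured by luminescence. Substrate levels (D-luciferin, ATP) sit at their KM values. Each compound is tested in a concentration series.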
Chain of Luciferin 4-monooxygenase (Photinus pyralis) (P08659 whole entry, looked up): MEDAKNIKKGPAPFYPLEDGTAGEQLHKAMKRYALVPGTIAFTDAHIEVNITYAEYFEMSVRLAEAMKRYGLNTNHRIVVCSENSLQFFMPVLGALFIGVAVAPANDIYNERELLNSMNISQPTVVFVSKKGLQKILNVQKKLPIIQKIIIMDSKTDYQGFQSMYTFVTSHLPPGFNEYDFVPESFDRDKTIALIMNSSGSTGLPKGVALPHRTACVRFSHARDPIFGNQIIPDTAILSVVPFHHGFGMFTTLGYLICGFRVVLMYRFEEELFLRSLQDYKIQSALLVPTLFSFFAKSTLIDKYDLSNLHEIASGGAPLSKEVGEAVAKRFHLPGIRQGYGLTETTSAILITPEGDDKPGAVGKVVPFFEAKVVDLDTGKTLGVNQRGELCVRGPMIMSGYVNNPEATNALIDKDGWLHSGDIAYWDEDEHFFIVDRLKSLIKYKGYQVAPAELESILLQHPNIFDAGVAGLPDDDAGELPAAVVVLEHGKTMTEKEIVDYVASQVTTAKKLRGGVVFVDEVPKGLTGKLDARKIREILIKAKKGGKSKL

Test [12] is described as follows: qHTS assay to identify small molecule antagonists of the retinoic acid receptor (RAR) signaling pathway (AID 1159552; further: on the % scale 0 is the no-effect control and ±100 the full control effect; nearly all actives have a fitted effect of over 50% in size). The essentials: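 Antagonism of retinol-induced RARE reporter activity was measured in C3RL4 cells. Exposure to compounds and 1 uM final retinol lasted 6 hr at 37 C, with luminescence as endpoint.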
Test [13] is described as follows: qHTS assay to identify small molecule antagonists of the estrogen related receptor signaling pathway with the pleiotropic PPARgamma coactivator (PGC) from Tox21 10K library (AID 1224841; call rule not given here; further: series mostly up to about 92 µM; on the % scale 0 is the no-effect control and ±100 the full control effect; actives are mostly falling curves and most rising ones were filed inactive; nearly all actives have a fitted effect of over 50% in size). Put shortly:
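Test chemicals dissolved in DMSO were applied to pre-incubated (6 h) PGC/ERR cells at 2,000 cells/well for an 18 h, 37 C treatment; reporter luminescence was then read using One-Glo.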

Test [14] is described as follows: qHTS assay to identify small molecule antagonists of the estrogen related receptor (ERR) signaling pathway (AID 1224819; further: potency means the concentration at half of the fitted maximal effect; nearly all actives have a fitted effect of over 50% in size). Put shortly:
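Compounds dissolved in DMSO were pin-transferred onto ERR cells that had been plated 6 h earlier, and cells were then incubated 18 h at 37 C; signal was luciferase luminescence via One-Glo.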

A short description of test [15]: qHTS assay to identify small molecule agonists of the estrogen related receptor (ERR) signaling pathway (AID 1224820). Further: on the % scale 0 is the no-effect control and ±100 the full control effect. The essentials: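 An ERR cell line provided by NTP was seeded at 2,000 cells per well and allowed to settle for 6 h before compounds in DMSO were added. After 18 h at 37 C, luciferase activity was measured by One-Glo luminescence.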
Test [16] in a line: qHTS assay to identify small molecule agonists of the estrogen related receptor signaling pathway with the pleiotropic PPARgamma coactivator (PGC) (AID 1224823). Further: on the % scale 0 is the no-effect control and ±100 the full control effect. Put shortly: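 Compounds dissolved in DMSO are added by pin tool to PGC/ERR cells that have settled for 6 h, and incubation continues 18 h at 37 C. Reporter output is measured as One-Glo luminescence.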

For `CC(=O)Nc1ccccc1O`, the Potency result in test [1], in test [3], in test [4], in test [5], in [6] and in test [7] was “inactive” in each case. For the same molecule, the Potency result in test [8] is “inactive”. The outcome in [2] was inactive.

As for `CCCCCCC/C=C/C=O`, in [2], the molecule was called inactive. Moreover, the Potency result in test [9], in [3], in test [4], in [5], in [10] and in test [6] was “inactive” in each case.

For the molecule `CC(C)=CCC[C@H](C)CCO`, the Potency result in [1], in [9], in test [3], in test [11], in test [4] and in [5] was “inactive” throughout. In test [7], the Potency result was “inactive”.

On to `Clc1nc2ccccc2nc1Cl`, for which the Potency result in test [1], in test [9], in test [3], in test [11], in test [4] and in [5] was “inactive” throughout. Moreover, the Potency entry in test [7] is “inactive”.

Consider `C[C@H](CN1CCCC1)C(=O)c1ccc(C(F)(F)F)cc1`, for which the call in test [2] and in test [12] was inactive. The Potency result in [9], in [3], in test [11], in test [4], in test [6] and in test [7] was “inactive” in each case.

In the case of `CCn1nc(Cc2ccccc2)cc1C1CCN(C[C@H]2C[C@H](N(C)[C@@H](C(=O)O)C(C)C)C[C@@H]2c2cccc(F)c2)CC1`, the call in test [2] was inactive. Also, the Potency entry in [9], in test [11], in test [4], in test [10], in test [6] and in test [7] was “inactive” in each case. The Potency entry in test [13] was “inactive”.

With `SCCOCCOCCS`, the molecule was classed as inactive in test [2]. The Potency result in [3], in test [11], in test [4], in [5], in test [10] and in test [6] was “inactive” throughout. The Potency result in test [7] is “inactive”.

`CCN(CCCCOC(=O)c1ccc(OC)c(OC)c1)C(C)Cc1ccc(OC)cc1` (stereo not given): the outcome in test [2] and in [12] was inactive. Besides, the Potency entry in test [9], in test [3], in test [11], in test [4], in test [5] and in test [10] was “inactive” in each case. Also, the Potency result in [6], in [7], in [13] and in test [8] was “inactive” each time.

For the molecule `O=C(O)c1ccc2c(c1)nc(C(=O)NC1CCN(C3CC3)CC1)n2Cc1cc(-c2ccc(Cl)s2)on1`, the activity change, negative = cytotoxicity in test [2] was 0.727% [at 19 µM]; in test [5], 10.8% [at 19 µM]. For the same molecule, the viability change, negative = cytotoxic in test [3] was -4.05% [at 19 µM]; in [4], 0.0204% [at 19 µM]. The activity change, negative = inhibition in test [11] was -1.8% [at 23.6 µM]. Besides, the activity, negative = inhibition in [10] is 19.9% [at 19 µM]. Moreover, the activation in test [6] was -1.53% [at 19 µM].

Regarding `CC/C=C\CCO`, the Potency entry in [1], in [3], in [11], in test [4], in test [5] and in test [13] was “inactive” in each case. The Potency entry in test [8] was “inactive”. Besides, the molecule was called inactive in test [2].

As to `Cc1nc2sccn2c(=O)c1CCN1CCC(=C(c2ccc(F)cc2)c2ccc(F)cc2)CC1`, the call in [2], in [12], in test [15] and in [16] was inactive. The Potency entry in test [9], in test [3], in [11], in test [4], in test [5] and in test [6] was “inactive” in each case. Moreover, the Potency entry in test [7] and in test [8] was “inactive” each time. In test [14], the Potency is 19.6 µM (active).

With `COC(=O)C(C)(C)C`, the outcome in [2] and in test [12] was inactive. For the same molecule, the Potency result in [9], in test [11], in test [4], in test [5], in test [6] and in [13] was “inactive” throughout. For the same molecule, the Potency entry in [8] was “inactive”.

Take `Cc1ccc(NC(=O)c2ccc(CN3CCN(C)CC3)cc2)cc1Nc1nccc(-c2cccnc2)n1`: the Potency result in test [1], in test [10] and in test [7] was “inactive” throughout. Moreover, in test [2], the outcome was inactive. In addition, the Potency in test [3] is 23.7 µM (active); in [6] it was 13.3 µM (active).

As for `Sc1nc(S)nc(S)n1`, the Potency result in test [1], in test [3], in test [4], in [5], in [7] and in test [13] was “inactive” each time. The Potency entry in [8] is “inactive”. In test [2], the outcome was inactive.

For the molecule `CCCCCCOC(=O)c1ccccc1`, the result in [2] was inactive. Besides, the Potency result in test [9], in test [3], in [4], in [5], in test [6] and in [13] was “inactive” throughout. Moreover, the Potency in test [11] is 15.9 µM (active).

Turning to `C=C[Si]1(C)O[Si](C)(C=C)O[Si](C)(C=C)O[Si](C)(C=C)O1` (stereo not given), the molecule was called inactive in test [2] and in [12]. Moreover, the Potency entry in [3], in test [11], in test [4], in [5], in [10] and in test [6] was “inactive” throughout.

In the case of `COC(=O)Cc1cccc2ccccc12`, the Potency entry in test [1], in test [11], in test [4], in [5], in test [10] and in test [7] was “inactive” in each case. In addition, in test [2], the outcome was inactive. Also, in test [6], the Potency was 34.4 µM (active).
